The text below walks through data of PubChem BioAssay AID1345085 (National Center for Advancing Translational Sciences (NCATS), 2018).

Results filed as inconclusive are left out. A number with no mark means an inactive call. Calls of active or inactive are those of the source. The call rests on the fitted dose curve; in most records, active means well fitted cell-killing curve with a large enough effect; inconclusive means small, poorly fitted or top-dose-only effect, or effect the other way; inactive means no such curve, though single readings can be large or run the other way.
On the % scale 0 is the no-effect control and ±100 the full control effect; potency means the concentration at half of the fitted maximal effect.

For this experiment, the system named is Jar. The experiment is described as follows: Confirmatory qHTS for gynecologic anti-cancer compounds from libraries of approved drugs and bioactive compounds. Further: nearly all actives have a fitted effect of over 55% in size. The note with it: gynecologic cancer cell panel viability, ATPlite luminescence, 48 h; series mostly up to 57.6 µM; activity change, negative = viability loss: at the top concentration. The gist of the method:
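Seeding 1,000 cells per well preceded overnight (16 h) attachment, after which 48 h drug treatment across 57.5 uM–0.977 nM (11 points) was applied. Remaining cellular ATP, detected by ATPlite luminescence, defined IC50.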
For `Cc1[nH]c2ccccc2c1CCNCc1ccc(/C=C/C(=O)NO)cc1`, the Potency is 0.193 µM (active).
On the same count and under the same terms, next, `CC1=C(/C=C/C(C)=C/C=C/C(C)=C/C(=O)Nc2ccc(O)cc2)C(C)(C)CCC1`: 21.7 µM (active); `CC(C)C[C@H](NC(=O)[C@H](Cc1ccccc1)NC(=O)c1cnccn1)B(O)O`: 0.0485 µM (active).
On the same count and under the same terms, next, `CCOc1cc2ncc(C#N)c(Nc3ccc(F)c(Cl)c3)c2cc1NC(=O)/C=C/CN(C)C`: 1.72 µM (active); `CC[C@]1(O)C[C@H]2CN(CCc3c([nH]c4ccccc34)[C@@](C(=O)OC)(c3cc4c(cc3OC)N(C=O)[C@H]3[C@@](O)(C(=O)OC)[C@H](OC(C)=O)[C@]5(CC)C=CCN6CC[C@]43[C@@H]65)C2)C1`: 0.273 µM (active).
Take `COC(C(=O)N1Cc2[nH]nc(NC(=O)c3ccc(N4CCN(C)CC4)cc3)c2C1)c1ccccc1` (configuration not stated): the “activity change, negative = viability loss” value was -23.9%.
Same read-out and setting: the figure for `COC(=O)c1ccc2c(C(=Nc3ccc(N(C)C(=O)CN4CCN(C)CC4)cc3)c3ccccc3)c(O)[nH]c2c1` is -10.2%.
With `CCCC(Nc1nc(-c2ccc(NC(=O)NCC)c(OC)c2)ncc1C)c1cccnc1` (configuration not stated), the Potency is 0.432 µM (active).
Same read-out and setting: the figure for `Nc1ccc(C(=O)Nc2cccc(-c3nc(N4CCOCC4)c4oc5ncccc5c4n3)c2)cn1` is 5.44 µM (active); for `CCC1C(=O)N(C)c2cnc(Nc3ccc(C(=O)NC4CCC(N5CCN(CC6CC6)CC5)CC4)cc3OC)nc2N1C(C)C` (configuration not stated) it is 0.0611 µM (active).
Regarding `CCN1C[C@H](C)n2c(c(O)c3c(=O)n(Cc4ccc(F)c(Cl)c4)nc(C(=O)NC)c32)C1=O`, the “activity change, negative = viability loss” value is -4.15%.
In the case of `Cc1nc(N)ncc1-c1nc(N2CCOCC2)c2sc(C(C)(C)O)cc2n1`, the Potency is 7.69 µM (active).
On the same count and under the same terms, the figure for `COc1cccc2c1C(=O)c1c(O)c3c(c(O)c1C2=O)C[C@@](O)(C(=O)CO)C[C@@H]3O[C@H]1C[C@H](N)[C@H](O[C@@H]2CCCCO2)[C@H](C)O1` is 13.7 µM (active).
For the molecule `Cc1cnc(Nc2ccc(F)cc2Cl)nc1-c1c[nH]c(C(=O)NC(CO)c2cccc(Cl)c2)c1` (configuration not stated), the “activity change, negative = viability loss” value is -14%.
Consider `CCc1c2c(nc3ccc(O)cc13)-c1cc3c(c(=O)n1C2)COC(=O)[C@]3(O)CC`, for which the Potency is 1.72 µM (active).
On to `COc1ccc2c(c1OC)C(=O)O[C@@H]2[C@H]1c2c(cc3c(c2OC)OCO3)CCN1C`, for which the Potency is 30.6 µM (active).
In the case of `Cc1nc(Nc2n[nH]c3c2CN(C(=O)NC(CN(C)C)c2ccccc2)C3(C)C)c2sccc2n1` (configuration not stated), the “activity change, negative = viability loss” value was -16.9%.
For the molecule `COc1cc2c(Nc3ccc(NC(=O)c4ccccc4)cc3)ncnc2cc1OCCCN1CCOCC1`, the Potency is 38.5 µM (active).
On to `O=c1[nH]c(=O)n([C@H]2C[C@H](O)[C@@H](CO)O2)cc1Br`, for which the “activity change, negative = viability loss” value is 3.99%.
On to `O=C(c1ccc(/C=C/c2n[nH]c3ccccc23)cc1)N1CCNCC1`, for which the Potency was 30.6 µM (active).
On to `CCCCc1nc2cc(/C=C/C(=O)NO)ccc2n1CCN(CC)CC`, for which the Potency was 1.22 µM (active).
Regarding `Cc1cnc(Nc2cccc(CN3CCOCC3)c2)nc1Nc1cccc(S(=O)(=O)NC(C)(C)C)c1`, the Potency was 21.7 µM (active).
The same measure, in the same setting: next, `Cc1ccc(C(=O)N(CCCN)C(c2oc3cc(Cl)ccc3c(=O)c2Cc2ccccc2)C(C)C)cc1` (configuration not stated): 0.0137 µM (active).
For the molecule `CN(C)CC/C=C1\c2ccccc2COc2ccccc21`, the “activity change, negative = viability loss” value was -9.39%.
As to `C[C@@]1(C(=O)Nc2ccc(F)nc2)CCCN1c1nc(Nc2cc(C3CC3)[nH]n2)c2cccn2n1`, the Potency was 8.63 µM (active).
`NS(=O)(=O)OC[C@@H]1C[C@@H](n2ccc3c(N[C@H]4CCc5ccccc54)ncnc32)C[C@@H]1O`: the “activity change, negative = viability loss” value is -26.3%.
Regarding `O=C(CCCCCCNC(=O)c1cnc(N(c2ccccc2)c2ccccc2)nc1)NO`, the Potency is 8.63 µM (active).
On the same count and under the same terms, the figure for `Cn1c(=O)c(-c2c(Cl)cccc2Cl)cc2cnc(Nc3cccc(C(=O)O)c3)nc21` is 2.43 µM (active); for `CCS(=O)(=O)N1CCN(c2ccc(Nc3ncc(C(N)=O)c(NC4CC4)n3)cc2)CC1` it is 12.2 µM (active); for `S=c1nc[nH]c2nc[nH]c12` it is 13.7 µM (active).
`CC(C)Oc1ccc(C(=O)NC(CNC(=O)CN(C)C)Cc2ccc(-c3cn4cccc(C(C)O)c4n3)cc2)cc1Cl` (configuration not stated): the Potency was 0.172 µM (active).
For the molecule `Cc1nc(N)sc1-c1ccnc(Nc2ccc(N3CCOCC3)cc2)n1`, the Potency was 3.85 µM (active).
Take `CN1CCN(Cc2ccc(NC(=O)Nc3ccc(Oc4cc(NC(=O)C5CC5)ncn4)cc3)cc2C(F)(F)F)CC1`: the Potency was 19.3 µM (active).
With `Nc1ccc(-c2ccc3ncc4ccc(=O)n(-c5cccc(C(F)(F)F)c5)c4c3c2)cn1`, the Potency is 1.22 µM (active).
Regarding `CCC(=O)N1CCN(c2ccc(-n3c(=O)ccc4cnc5ccc(-c6cnc7ccccc7c6)cc5c43)cc2C(F)(F)F)CC1`, the Potency is 1.57 µM (active).
Consider `COc1cc(N2CCC(N3CCN(C)CC3)CC2)ccc1Nc1ncc(Cl)c(Nc2ccccc2S(=O)(=O)C(C)C)n1`, for which the Potency was 17.2 µM (active).
On to `O=c1c(-c2ccc(O)cc2)coc2cc(O)cc(O)c12`, for which the “activity change, negative = viability loss” value is -2.15%.
